Bioassay records (PubChem BioAssay)
APOBEC3A inh = blocks human APOBEC3A ssDNA deamination. P31941. recombinant A3A, FAM/TAMRA ssDNA deamination fluorescence. inhibition, % at 20 µM. hit rate 0.41% among 330,000. AID 493011;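 active = at least 40% inhibition at 20 µM here, with at most 30% in a related deaminase screen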;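 also: plate controls were A3A with DMSO for no effect and wells lacking A3A enzyme for full effect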
Target sequence (P31941 whole entry, looked up): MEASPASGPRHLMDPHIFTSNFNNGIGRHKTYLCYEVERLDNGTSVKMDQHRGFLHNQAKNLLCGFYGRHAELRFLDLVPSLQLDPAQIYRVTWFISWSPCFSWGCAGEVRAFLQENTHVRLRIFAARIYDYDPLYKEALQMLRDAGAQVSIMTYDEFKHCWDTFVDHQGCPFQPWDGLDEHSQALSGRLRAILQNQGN
NALP1 inh = inhibitors of NALP1 inflammasome in yeast; inhibition, % at 10 µM; S. cerevisiae NALP1/ASC/caspase-1 growth, X-gal OD620, 72 h; hit rate 0.61% among 280,000; AID 2071; in the data active = inhibition mostly above about 24%, no sharp cut-off; inactive = mostly below about 32%
APOBEC3G inh = APOBEC3G (human) deaminase inhibition; recombinant A3G, ssDNA deamination FAM/TAMRA fluorescence; hit rate 0.28% among 330,000; inhibition, % at 20 µM;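 active = inhibition of at least 40% at 20 µM, with no more than 30% in the related APOBEC3A deaminase screen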;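 also: plate controls were DMSO wells with A3G for no effect and wells lacking A3G enzyme for full effect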
PolyA inh = blocks polyadenylation in yeast reporter cells | S. cerevisiae SKY197-pL101 polyadenylation reporter, beta-gal luminescence; efflux-impaired pdr1/pdr3 knockout yeast; score 100 = 6 SD above DMSO | activity score, % at 12 µM | hit rate 0.02% among 300,000;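 active = lowest replicate activity score at least 50, where 100 means six control SD above control mean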;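 also: yeast exposed to compound for 9 h at 30 °C; higher score means more reporter readthrough which indicates perturbed polyadenylation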
A3G conf = confirmation of human APOBEC3G DNA deaminase inhibitors; shares compounds with APOBEC3G inh; recombinant A3G ssDNA deaminase, UDG/FAM-TAMRA fluorescence; inhibition, % at 20 µM; hit rate 72% among 890;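 active = inhibition reaching a set limit in any replicate at 20 µM, the limit being 80% of the first screen's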
UDG A3G counter = E. coli UDG inhibition in APOBEC3G counter-screen; 710 tested, under 10 active; AID 504715; inhibition, % at 20 µM; UDG counterscreen, FAM/TAMRA oligo fluorescence; shares compounds with APOBEC3G inh;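 active = compounds giving 40% or more inhibition at 20 µM in any one of the three replicates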;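 also: plate controls were DMSO wells with UDG and oligo for no effect and DMSO wells lacking both for full effect; inhibitors lower the FAM signal released by uracil excision and alkaline cleavage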
Target sequence (P12295 whole entry, looked up): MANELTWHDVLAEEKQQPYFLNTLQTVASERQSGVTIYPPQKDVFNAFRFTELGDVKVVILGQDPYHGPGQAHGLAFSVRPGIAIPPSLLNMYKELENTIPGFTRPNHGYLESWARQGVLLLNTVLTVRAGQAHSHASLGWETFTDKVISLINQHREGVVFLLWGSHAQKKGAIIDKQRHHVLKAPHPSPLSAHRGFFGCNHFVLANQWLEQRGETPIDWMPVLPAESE
The depositor's hits bear a star; nt = not tested or not shown. The list is not random: actives were taken first. Their share in the collection is about 1.2%.

SMILES	APOBEC3A inh	NALP1 inh	APOBEC3G inh	PolyA inh	A3G conf	UDG A3G counter
O=S(=O)(c1ccc(N2CCN(CCO)CC2)nc1)N1CCCCC1	4.4	10.1	41.6*	12.0	-0.3	nt
COc1ccc(OC)c(NC(=O)CSc2nncc3ccc(OC)c(OC)c23)c1	-1.6	24.0	-13.6	-8.3	nt	nt
COc1ccc(OC)c(N=c2ssnc2Cl)c1	0.8	-9.2	74.2*	-15.4	69.2*	-3.9
CCCCn1c(N)c(N(CCOC)C(=O)COC(=O)CCOc2ccc(C)cc2)c(=O)[nH]c1=O	9.8	nt	-6.8	nt	nt	nt
Cc1cccc(C)c1NC(=O)CN1C(=O)S/C(=C\c2cccn2-c2cccc(C(=O)O)c2)C1=O	10.9	-3.7	2.5	-4.8	nt	nt
O=c1oc(-c2ccc(O)c(O)c2)cc2cccc(O)c12	1.3	nt	-4.9	nt	nt	nt
CC(C)(C)OC(=O)NC1CNNC1=O (stereo not given)	0.5	nt	-8.8	nt	nt	nt
NC(=O)OCC(O)COc1ccc(Cl)cc1 (stereo not given)	3.9	nt	-0.9	nt	nt	nt
C[C@H](O)[C@H](O)[C@H]1CNc2nc(N)[nH]c(=O)c2N1	2.1	nt	40.8*	3.6	34.1*	nt
Oc1ccc(C(=S)N2CCN(Cc3ccccc3)CC2)cc1	5.2	nt	39.2	17.2	nt	nt
COc1ccc(Cc2n[nH]c(=S)n2C)cc1Br	-0.9	14.6	42.1*	8.7	54.4*	1.3
Cc1ccc(N2C(=O)C3C4C=CC(CC4)C3C2=O)cc1[N+](=O)[O-] (stereo not given)	-4.2	-2.9	-7.5	9.3	nt	nt
S=C(c1ccc(Br)cc1)N1CCN(Cc2ccccc2)CC1	0.2	3.6	40.4*	1.6	29.4	nt
COC(=O)c1c(-c2ccc(C(C)(C)C)cc2)csc1NC(=O)C1C2CCC(O2)C1C(=O)O (stereo not given)	-0.2	23.5	58.2*	-2.7	23.8*	-3.9
N#CC1=C2SCN(c3ccccc3)CN2C(=O)CC1c1c(Cl)cccc1Cl (stereo not given)	-7.7	-5.1	58.8*	-11.9	65.4*	1.2
CCN1CCCC1CN(Cc1cc2ccc(C)cc2[nH]c1=O)C(=S)Nc1ccccc1OC (stereo not given)	-2.9	26.8	-8.2	2.0	nt	nt
O=[N+]([O-])c1ccc(Cl)c(/C=N/n2c(-c3cccnc3)n[nH]c2=S)c1	4.0	8.6	47.8*	12.5	24.8	nt
CC(=O)/C(=N/Nc1ccccc1C)N1CCOCC1	-0.3	-16.7	40.6*	19.8	36.3*	0.4
CCn1c(C)[n+](CC)c2ccc(S(=O)(=O)N(C)C)cc21	84.9	8.4	35.8	19.7	nt	nt
Cc1ccc(-c2csc(Nc3ccc(S(N)(=O)=O)cc3)n2)o1	-8.8	4.7	52.2*	5.1	-45.5	-5.0
CCOC(=O)c1cc(-c2ccccc2)sc1NC(=O)C(C)C	-4.8	6.2	-7.8	4.7	nt	nt
O=C(Nc1ccc(N2CCOCC2)c(S(=O)(=O)Nc2ccc(Cl)cc2)c1)c1cnccn1	0.0	1.0	46.4*	-1.6	60.4*	-3.1
COc1ccc(C(CCNCc2ccccc2)c2ccc(F)cc2)cc1 (stereo not given)	-1.0	31.0	-2.0	-7.0	nt	nt
O=C1NN=C(CSc2n[nH]c(=S)s2)CS1	0.5	-10.2	67.5*	8.4	67.1*	1.9
Cc1cc(-c2ccc(Cl)cc2)n2nc(N)nc2n1	-0.3	9.7	-4.9	-9.1	nt	nt
SMILES	APOBEC3A inh	NALP1 inh	APOBEC3G inh	PolyA inh	A3G conf	UDG A3G counter
Cc1[nH]c(=O)[nH]c(=S)c1C(=O)Nc1ccc(Cl)c(Cl)c1	-1.1	nt	60.0*	-16.2	74.4*	-6.0
O=C(c1cccc(Cl)c1)C1CCCN(Cc2ccc(N3CCNC3=O)cc2)C1 (stereo not given)	-0.6	2.4	-7.9	-3.0	nt	nt
CCC(NC(=O)c1ccccc1NC(=O)c1ccccc1)C(=O)OC (stereo not given)	-0.1	-8.4	-2.0	-30.0	nt	nt
S=c1nc(-c2ccccc2)n(-c2ccccc2)[nH]1	-5.7	-4.0	48.1*	18.0	86.7*	-1.8
CCOc1ccc(C(O)(CCC(C)C)C(CN2CCOCC2)c2ccccc2)cc1 (stereo not given)	-3.1	-8.5	-5.6	6.3	nt	nt
O=C(NC(=S)NNC(=O)c1ccccc1[N+](=O)[O-])c1ccccc1	-3.7	6.2	45.8*	-2.6	31.0*	2.7
CCOC(=O)c1ccc(-c2c(C)cc3oc(=O)cc(-c4ccccc4)c3c2C)cc1	3.5	nt	84.0*	nt	1.6	nt
CCCCn1c(-c2ccc([N+](=O)[O-])cc2)n[nH]c1=S	-17.3	-1.5	47.8*	-2.0	76.5*	1.7
O=C(CN(Cc1ccc(F)cc1)S(=O)(=O)c1ccccc1)N1CCCCC1	-2.0	-1.7	81.1*	6.9	-21.6	-1.1
